# Data from the supplement of paper PMC12024424.
# Test system: Staphylococcus aureus Sa2 (MRSA, cystic fibrosis isolate)
# Test: growth reduction vs untreated control (OD550); higher = stronger antibacterial activity
# Settings: 0.1 mM; 24 h
# Experimental: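 Single-dose screen of the MedChem Express Drug Repurposing Library (0.1 mM, 1% DMSO) against planktonic MRSA S. aureus Sa2 (CF isolate) in TSB in 96-well plates, 37 °C aerobic, 24 h. Assays were run in triplicate and repeated twice.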
row,Compound,growth reduction [%]
1,CC(=O)O[C@@H]1CC[C@@]2(C)[C@@H](CC[C@]3(C)[C@@H]2C(=O)C=C2[C@@H]4[C@@H](C)[C@H](C)CC[C@]4(C)CC[C@]23C)[C@@]1(C)C(=O)O,100
2,COc1cc(NCc2ccc3nc(N)nc(N)c3c2C)cc(OC)c1OC [Trimetrexate],90.4
3,CCCCCCCCc1ccc(CCC(N)(CO)CO)cc1 [Fingolimod],100
4,C=Cc1cc(O)cc2nc(-c3ccc(O)c(F)c3)oc12 [Prinaberel],100
5,CC1(C)CC[C@]2(C(=O)O)CC[C@]3(C)[C@H](C(=O)C=C4[C@@]5(C)C=C(C#N)C(=O)C(C)(C)[C@@H]5CC[C@]43C)[C@@H]2C1 [Bardoxolone],100
6,CCCCOc1nc(N)c2c(n1)N(Cc1cccc(CN3CCCC3)c1)CC(=O)N2 [Vesatolimod],100
